BRCA1 expr up = qHTS Assay to Identify Small Molecule Activators of BRCA1 Expression | MCF7-BRCA1-FFLuc reporter, luminescence, 48 h; response scale: scaled: vehicle 0%, 10 µM genistein 100% | Potency, µM (doses to about 46.1 µM), most hits filed as activators | 380,000 tested, 1.1% active; note: nearly all actives have a fitted effect of over 80% in size
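Luminescence from a BRCA1-driven firefly luciferase in MCF7 cells was read after 48 h compound exposure at 37 C. Data normalized against DMSO and a 10microM genistein activation control, then curve-fitted across the titration.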
p53 reactivation = qHTS assay for re-activators of p53 using a Luc reporter. Potency, µM (series often up to 92.2 µM), actives largely listed as activators. AID 504706, 2011. 320,000 tested, 0.063% active. H1299 p53-A138V BP100-luciferase reporter, luminescence, 24 h; note: nearly all actives have a fitted effect of over 45% in size
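p53-null H1299 cells stably carrying temperature-sensitive p53-A138V and a BP100-luciferase reporter were pinned with compounds (4-point, 1:5 series) and held 24 hrs at 37 deg C. Luminescence was read 10 min after detection reagent.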
IL-2 act = qHTS of IL-2 Activators; activation, % (series mostly up to about 46 µM); 360,000 tested, 0.065% active; AID 652025, 2013; IL-2 activation reporter assay, cell-based qHTS; stimulated with anti-CD3/CD4/CD28 beads; in transgenic mouse T cells; in the data active = activation above about 50%; inconclusive = mostly about 30% to 49%
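Unstimulated transgenic mouse T cells, 750 per well, received compound and, after 60 minutes, anti-CD3/anti-CD4 bead plus anti-CD28 stimulation. EGFP and DsRed were quantified after 18 hours.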
Nrf2 block = Nrf2 qHTS screen for inhibitors | 360,000 tested, 2.1% active | Potency, µM (highest dose often 46 µM), actives largely listed as inhibitors | A549 ARE-Fluc reporter, luciferase luminescence, 18-24 h; note: nearly all actives have a fitted effect of over 60% in size
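Quantitative HTS in A549 cells stably bearing an antioxidant response element-firefly luciferase construct. Inhibition of Nrf2-driven transcription was scored by luminescence after 18-24 h of compound exposure at 37 °C.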
Nrf2 activator = qHTS of Nrf2 Activators; AREc32 ARE-luciferase reporter (MCF7-derived line), luminescence, 24 h; Potency, µM (doses to about 46.1 µM), hits mostly activators; 410,000 tested, 0.31% active; note: nearly all actives have a fitted effect of over 65% in size
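AREc32 cells carrying an ARE-driven firefly luciferase, 1000 cells/well in OPTI-MEM with 5% FBS, dosed after overnight attachment and incubated 24 hr at 37 deg C. Steady-Glo luminescence read after 30 min at RT.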
A549 viability = Nrf2 qHTS screen for inhibitors: counterscreen for cytotoxicity; A549 ARE-Fluc cells, CellTiter-Fluor viability, 18-24 h; Potency, µM (titrated, usually from 46 µM), actives largely listed as inhibitors; 390,000 tested, 0.16% active
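Cytotoxicity counterscreen: CellTiter-Fluor fluorescence was measured in A549 ARE_Fluc cells after 18-24 h of compound exposure in a concentration series. The subsequent BugLite luminescent read reports ARE-luciferase activity.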
A number is an active result; . = inactive; ? = inconclusive; / = no result given; [ ] = remark or other dose. Rows were chosen to be rich in hits. Some 3.2% of all compounds tested hit in one or more screens of this group. Unless noted, calls come from the whole dose curve; as a rule, active = well fitted curve in the direction sought with a large enough effect; inconclusive = small, poorly fitted or top-dose-only effect, or another doubt; inactive = no such curve, though single readings can be large; an effect the other way counts as inactive or inconclusive.

SMILES | BRCA1 expr up | p53 reactivation | IL-2 act | Nrf2 block | Nrf2 activator | A549 viability
CCCCCOc1ccc(Br)cc1/C(C)=N/NC1=NCCN1 | . | . | . | . | . | ?
CCC(=O)NCCc1nc2cc(NC(=O)COc3ccccc3)ccc2n1C | 8.91µM | ? | . | ? | . | .
CCCCOC(=O)c1ccc(NS(=O)(=O)c2c(C)nc3scc(C)n3c2=O)cc1 | / | / | / | 16.4µM | . | .
CCCCc1c(C)c(C#N)c2[nH]c3ccccc3n2c1=O | . | . | . | 18.4µM | . | ?
CCNC(=O)C1CCCN(c2nn3cc(-c4ccc(C)cc4)nc3s2)C1 (stereo unspecified) | / | / | / | ? | . | .
CC(C)COc1ccc(CN=C(N)N=C(N)N)cc1Cl | . | . | . | . | . | .
COc1ccc(N2CCN(C(=O)c3ccc(N(C)S(=O)(=O)c4ccc(OC)cc4)cc3)CC2)cc1 | . | . | . | 25.9µM | . | .
O=S(=O)(NC1CCCC1)c1ccc(S(=O)(=O)N2CCc3ccccc32)cc1 | . | . | . | 14.6µM | . | ?
Cc1ccc(C(=O)N/C(=C\c2ccccc2)C(=O)OCc2ccccc2)cc1 | 7.94µM | ? | . | ? | . | .
N=c1c(S(=O)(=O)c2ccc(Cl)cc2)cc2c(=O)n3ccccc3nc2n1Cc1cccnc1 | . | . | 151 | . | . | .
CCOC(=O)CSc1nc2ccc(NC(=O)c3ccccc3F)cc2s1 | . | / | / | . | . | .
CCOCCCNc1ncnc2c1[nH]c1ccccc12 | . | . | . | 23.1µM | . | .
COc1ccc(-c2nc(SCC(=O)Nc3ccccc3)c(-c3ccc(F)cc3)[nH]2)cc1OC | / | / | / | 14.6µM | . | ?
O=C(c1ccc2c(=O)n(-c3ccccc3)c(=S)[nH]c2c1)N1CCCCC1 | . | . | . | 7.3µM | . | .
CCOc1ccc(OCC)c(NC(=O)C2COc3ccccc3O2)c1 (stereo unspecified) | . | . | . | ? | . | .
CCC(Cc1ccccc1)NC(=O)CN1C(=O)COc2ccc(S(=O)(=O)N3CCCCCC3)cc21 (stereo unspecified) | . | / | / | . | . | .
Cc1ccc(S(=O)(=O)CCC(=O)NCCN2C(=O)S/C(=C\c3ccccc3)C2=O)cc1 | . | ? | . | . | . | .
COC(=O)c1ccc(Cl)c(NC(=O)C2CCN(S(=O)(=O)Cc3ccccc3)CC2)c1 | / | / | / | . | . | .
O=C(CNC(=O)c1ccccc1)OC(Cc1ccccc1)C(=O)Nc1cc(C(F)(F)F)ccc1Cl (stereo unspecified) | / | / | / | . | / | .
Cc1ccc2nc(-c3ccc(C)c(NC(=O)COc4ccc(Cl)cc4)c3)oc2c1 | . | / | / | / | / | /
CCCOc1ccc(/C=C/C(=O)Nc2ccc([N+](=O)[O-])cc2)cc1 | . | . | . | 23µM | . | .
Cc1ccc(NC(=O)c2cc3c(s2)CCC3)cc1S(=O)(=O)N1CCOCC1 | .[1.84 µM] | . | . | 21µM | . | .
CCc1ccc(NC(=O)Cn2c(=O)n(CCCCC(=O)NCCc3ccccc3)c(=O)c3ccccc32)cc1 | . | / | / | . | . | .
O=C(N/N=C/c1cccc(Oc2ccccc2)c1)c1cccc(O)c1 | . | . | . | . | . | .
CCOc1cc(/C=C2/C(=O)ON=C2C)ccc1OCc1ccccc1F | . | . | . | 4.11µM | . | ?
SMILES | BRCA1 expr up | p53 reactivation | IL-2 act | Nrf2 block | Nrf2 activator | A549 viability
Cc1nn(Cc2ccc(Cl)cc2)c(C)c1NC(=O)CCCn1nc(C)c([N+](=O)[O-])c1C | . | . | . | 20.6µM | . | ?
Cc1ccc(NC(=O)C2=NNC(=O)CC2)cc1F | . | . | . | . | . | .
CCn1cnc2c(Nc3ccc(Cc4cccnc4)cc3)nc(C#N)nc21 | / | / | / | ? | / | .
O=C(N/N=C/c1c[nH]c2ccccc12)c1cc(-c2ccccc2)n[nH]1 | . | . | . | ? | . | .
O=[N+]([O-])c1ccc(-c2ccc(S(=O)(=O)NCCN3CCCC3)cc2)cc1 | . | . | . | 16µM | . | .
CC(=O)c1ccc(-c2c(C3C4C=CCC(C)C4C(=O)N3Cc3ccccc3)ccc3ccccc23)cc1 (stereo unspecified) | / | / | / | ? | / | .
CC(=O)N1CCc2cc(S(=O)(=O)N3CCN(S(=O)(=O)c4c(F)cccc4F)CC3)ccc21 | / | / | / | . | / | .
C#CCn1cc(/C=N/Nc2nc3ccccc3[nH]2)c2ccccc21 | . | 14.1µM | . | ? | . | .
O=C(O)c1ccc(COc2ccc3c4c(c(=O)oc3c2)CCC4)o1 | . | . | . | ? | . | .
CCCCOc1ccc(/C=C/C(=O)Nc2ccc([N+](=O)[O-])cc2C)cc1 | . | . | . | ? | . | .
O=C(N/N=C/c1ccc[nH]1)c1ccc(COc2cccc3cccnc23)cc1 | . | . | . | ? | . | 7.3µM
Cc1ccc(NC(=O)c2sc(-n3nc(C)c(Cc4ccc5c(c4)OCO5)c3C)nc2C)cc1Cl | / | / | / | . | . | .
COc1ccccc1CN1CCN(C2CCN(C(=O)Nc3ccccc3)CC2)C(=O)C1=O | / | / | / | / | . | .
CNC(=S)N1CCN(c2nc(-c3ccc(F)cc3)cs2)CC1 | . | / | . | ? | . | .
O=C(/C=C/c1cccc(Oc2ccccc2)c1)N1CCOCC1 | 8.9µM | . | . | . | . | .
C=C1NN(CC#N)C(=O)N1c1ccc(OCc2ccccc2)cc1 | 10µM | / | / | / | / | /
COc1ccc(NC(=O)Cn2nnc(C(=O)NCc3cccs3)c2N)c(OC)c1 | . | . | . | 18µM | . | ?
CC1CCC(NC(=S)NCCN(C)C)CC1 (stereo unspecified) | . | . | . | . | . | .
COc1ccc(CN=C(N)N=C(N)N)cc1Cl | . | . | . | 16µM | . | .

Screens from PubChem BioAssay.
